# Inconclusive results are not listed. A call without a number means that no potency is given here. Calls of active or inactive are those of the source. Unless noted, calls come from the whole dose curve; as a rule, active = well fitted curve in the direction sought with a large enough effect in the repeat runs; inconclusive = weak or mixed curves; inactive = no such curve, though single readings can be large; an effect the other way counts as inactive or inconclusive.
# Assays:
# [1] = Human pregnane X receptor (PXR) small molecule agonists, qHTS cell viability counter screen (AID 1346977); note: nearly all actives have a fitted effect of over 50% in size
# Method in brief: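 Viability counter screen: CellTiter-Fluor signal in PXR-Luc HepG2 cells, 24hr compound exposure, 37C, 5% CO2.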
# [2] = Caspase-3/7 induction in CHO-K1 cells by small molecules, qHTS cell viability counter screen (AID 1346979); note: nearly all actives have a fitted effect of over 35% in size
# Method in brief: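 Viability readout by fluorescence (CellTiter-Fluor) on wild-type CHO-K1 cells exposed for 16hr at 37C and 5% CO2 to compounds delivered in DMSO; reagent incubated 1hr before reading.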
# [3] = Caspase-3/7 induction in CHO-K1 cells by small molecules, qHTS assay (AID 1346980); note: nearly all actives have a fitted effect of over 15% in size
# Method in brief: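 Wild-type CHO-K1 cells exposed to compounds for 17hr at 37 C, 5% CO2. Caspase-3/7 activity then measured by Caspase-Glo 3/7 luminescence after 30min at room temperature.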
# [4] = Caspase-3/7 induction in HepG2 cells by small molecules, qHTS cell viability counter screen (AID 1346981); note: series mostly up to about 92 µM; nearly all actives have a fitted effect of over 30% in size
# Method in brief: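 Viability determined by CellTiter-Fluor fluorescence in HepG2 wells also used for the luminescent Caspase-Glo 3/7 read. Compounds were present for 16 hr at 37 C, 5% CO2 before reagent addition.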
# [5] = biological target: Acetylcholinesterase (Homo sapiens) (UniProt P22303); assay: Acetylcholinesterase (AChE) small molecule antagonists: colormetric cell-based qHTS assay (AID 1347395; calls by dose curve; note: nearly all actives have a fitted effect of over 30% in size; note: potency is the fitted concentration of half-maximal effect)
# Method in brief: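 Homogeneous whole-cell format. SH-SY5Y cells seeded overnight, dosed with compound (30 min, 37 C, 5% CO2), then given DTNB/acetylthiocholine cocktail for 90 min at 37 C; colorimetric signal.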
# [6] = biological target: Acetylcholinesterase (Homo sapiens) (UniProt P22303); assay: Acetylcholinesterase (AChE) small molecule antagonists: enzyme-based qHTS assay with human liver microsomes (AID 1347399; calls by dose curve; note: nearly all actives have a fitted effect of over 60% in size; note: potency is the fitted concentration of half-maximal effect); details: Potency: qHTS inhibition
# Method in brief: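 Recombinant human AChE (50 mU/mL in the enzyme mix) and human liver microsomes (0.25 mg/mL final) were preincubated with compound and NADPH (0.25 mg/mL final) for 30 min at 37 C. Acetylthiocholine/DTNB was then added; thiocholine was read colorimetrically after 10 min at room temperature.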
# [7] = biological target: Cytochrome P450 2D6 (Homo sapiens) (UniProt P10635); assay: Cytochrome P450 Family 2 Subfamily D Member 6 (CYP2D6) small molecule antagonists: luciferase reporter qHTS assay (AID 1671196); note: nearly all actives have a fitted effect of over 50% in size; note: potency is the fitted concentration of half-maximal effect
# Method in brief: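 Each well received CYP2D6 with its proluciferin substrate and chemical, sat 10 min, then got NADPH regeneration solution for 1 h at room temperature. Luminescence in RLU served as the activity measure.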
# [8] = biological target: Cytochrome P450 2C9 (Homo sapiens) (UniProt P11712); assay: Cytochrome P450 Family 2 Subfamily C Member 9 (CYP2C9) small molecule antagonists: luciferase reporter qHTS assay (AID 1671198); note: nearly all actives have a fitted effect of over 50% in size; note: potency is the fitted concentration of half-maximal effect
# Method in brief: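 P450-Glo proluciferin substrate with CYP2C9 enzyme; 10 min RT preincubation, then NADPH regeneration 1 h at 37C; luciferin detection reagent 20 min RT, luminescence in relative luminescence units.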
# [9] = biological target: Cytochrome P450 1A2 (Homo sapiens) (UniProt P05177); assay: Cytochrome P450 Family 1 Subfamily A Member 2 (CYP1A2) small molecule antagonists: luciferase reporter qHTS assay (AID 1671199); note: nearly all actives have a fitted effect of over 50% in size; note: potency is the fitted concentration of half-maximal effect
# Method in brief: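 Enzymatic CYP1A2 assay, human, luminescent: 10 min compound–enzyme–substrate preincubation, 1 h NADPH-dependent turnover, 20 min detection step, room temperature throughout. Reduced light indicates lower CYP1A2 activity.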
# [10] = biological target: Voltage-gated inwardly rectifying potassium channel KCNH2 (Homo sapiens) (UniProt Q12809); assay: Human Ether-a-go-go-Related Gene (hERG) channel small molecule antagonists: fluorescence cell-based qHTS assay (AID 1671200); note: nearly all actives have a fitted effect of over 50% in size; note: potency is the fitted concentration of half-maximal effect
# Method in brief: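 Thallium served as the potassium surrogate; its influx into dye-loaded U2OS cells carrying the channel was measured by fluorescence over 2 min.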
# [11] = biological target: Cytochrome P450 3A4 (Homo sapiens) (UniProt P08684); assay: Cytochrome P450 Family 3 Subfamily A Member 4 (CYP3A4) small molecule antagonists: luciferase reporter qHTS assay (AID 1671201); note: nearly all actives have a fitted effect of over 50% in size; note: potency is the fitted concentration of half-maximal effect
# Method in brief: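 Relative luminescence units after 20 min with luciferin detection reagent served as read-out. Beforehand, CYP3A4 turned over a proluciferin substrate for 1 h at room temperature with NADPH regeneration, following 10 min compound preincubation.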
# [12] = Caspase-3/7 induction in HepG2 cells by small molecules, qHTS assay (AID 1346978); note: nearly all actives have a fitted effect of over 15% in size; note: potency is the fitted concentration of half-maximal effect
# Method in brief: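 Wild-type HepG2 cells, 2,000/well, settled 5 hr at 37 C and 5% CO2, then compound-treated for 17 hr; caspase-3/7 activity read by luminescent Caspase-Glo 3/7 after 30 min at room temperature.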
# [13] = biological target: Nuclear receptor subfamily 1 group I member 2 (Homo sapiens) (UniProt O75469); assay: Human pregnane X receptor (PXR) small molecule agonists, qHTS assay (AID 1346982); note: nearly all actives have a fitted effect of over 35% in size; note: potency is the fitted concentration of half-maximal effect
# Method in brief: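 Compound-induced hPXR transactivation of a CYP3A4 luciferase reporter was scored in HepG2 PXR-Luc cells over 24 hr at 37 C, 5% CO2, by luminescence.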
# [14] = biological target: Acetylcholinesterase (Homo sapiens) (UniProt P22303); assay: Acetylcholinesterase (AChE) small molecule antagonists: enzyme-based qHTS assay (AID 1347397; calls by dose curve; note: nearly all actives have a fitted effect of over 55% in size; note: potency is the fitted concentration of half-maximal effect); details: Potency: AChE enzyme activity inhibition
# Method in brief: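 Recombinant human AChE (50 mU/mL) preincubated with compound 30 min at room temperature; acetylthiocholine plus DTNB then added, and thiocholine formation read colorimetrically after 10 min at room temperature. DMSO served as vehicle control.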
# [15] = biological target: Acetylcholinesterase (Homo sapiens) (UniProt P22303); assay: Acetylcholinesterase (AChE) small molecule antagonists: fluorescence cell-based qHTS assay (AID 1347398; calls by dose curve; note: nearly all actives have a fitted effect of over 50% in size); details: Potency: AChE activity
# Method in brief: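 SH-SY5Y cells (2000/well), attached overnight, incubated with compound 30 min at 37 C. Acetylthiocholine plus Thiolite Green then added for 40 min at room temperature. Thiocholine fluorescence (Ex/Em 490/520 nm) reports cellular AChE activity.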
# [16] = biological target: Cytochrome P450 2C19 (Homo sapiens) (UniProt P33261); assay: Cytochrome P450 Family 2 Subfamily C Member 19 (CYP2C19) small molecule antagonists: luciferase reporter qHTS assay (AID 1671197); note: nearly all actives have a fitted effect of over 65% in size; note: potency is the fitted concentration of half-maximal effect
# Method in brief: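 Compounds were tested on CYP2C19 activity via proluciferin conversion to luciferin. The 37C, 1 h reaction followed NADPH addition; detection reagent stopped it.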
# [17] = biological target: Nuclear receptor subfamily 1 group I member 2 (Rattus norvegicus) (UniProt Q9R1A7); assay: Rat pregnane X receptor (rPXR) activation by small molecules, qHTS assay (AID 1346983); details: rPXR luciferase reporter cells, One-Glo luminescence, 24 h; max activation: active compounds read high; note: potency is the fitted concentration of half-maximal effect; nearly all actives have a fitted effect of over 20% in size
# Method in brief: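 Cell-based rPXR activation assay: rPXR cells, 2,000 per well, rested 5hr at 37 C, then exposed to compounds in DMSO for 24 hr at 37 C. Luciferase activity read by One-Glo luminescence after 30 min at room temperature.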
# [18] = biological target: Nuclear receptor subfamily 1 group I member 2 (Homo sapiens) (UniProt O75469); assay: CYP3A4 induction through human pregnane X receptor (PXR) by small molecules, qHTS assay (AID 1346984); note: nearly all actives have a fitted effect of over 40% in size
# Method in brief: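 Readings come from a luciferase reporter: DPX-2 cells, which are HepG2 cotransfected with PXR and a CYP3A4-promoter construct, were exposed to test compounds for 24 h at 37C before One-Glo detection.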
# [19] = biological target: Nuclear receptor subfamily 1 group I member 2 (Homo sapiens) (UniProt O75469); assay: Human pregnane X receptor (PXR) activation by small molecules, qHTS assay (AID 1346985); note: potency is the fitted concentration of half-maximal effect; nearly all actives have a fitted effect of over 40% in size
# Method in brief: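 DPX-2 cells (HepG2 co-transfected with a PXR response element and a CYP3A4-promoter luciferase construct) were seeded at 2,000 per well, rested 5 hr at 37C, then exposed to DMSO-dissolved compounds for 24 hr. Activation was read as luciferase luminescence.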
# Sequence of Cytochrome P450 1A2 (Homo sapiens) (P05177 whole entry, looked up): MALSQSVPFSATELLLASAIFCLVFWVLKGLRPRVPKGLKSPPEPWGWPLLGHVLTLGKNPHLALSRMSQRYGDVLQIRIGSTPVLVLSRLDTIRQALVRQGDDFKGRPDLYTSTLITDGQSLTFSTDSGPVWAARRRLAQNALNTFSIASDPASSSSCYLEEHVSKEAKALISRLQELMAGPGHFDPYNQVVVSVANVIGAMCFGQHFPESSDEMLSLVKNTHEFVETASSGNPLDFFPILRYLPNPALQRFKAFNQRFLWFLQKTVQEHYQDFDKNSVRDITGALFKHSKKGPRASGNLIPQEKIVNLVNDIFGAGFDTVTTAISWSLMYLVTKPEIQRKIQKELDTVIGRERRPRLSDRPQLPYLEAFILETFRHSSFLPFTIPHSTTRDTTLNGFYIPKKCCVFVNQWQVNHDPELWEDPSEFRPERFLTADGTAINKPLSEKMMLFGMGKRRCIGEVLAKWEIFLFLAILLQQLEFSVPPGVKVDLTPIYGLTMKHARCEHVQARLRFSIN
# Sequence of Cytochrome P450 3A4 (Homo sapiens) (P08684 whole entry, looked up): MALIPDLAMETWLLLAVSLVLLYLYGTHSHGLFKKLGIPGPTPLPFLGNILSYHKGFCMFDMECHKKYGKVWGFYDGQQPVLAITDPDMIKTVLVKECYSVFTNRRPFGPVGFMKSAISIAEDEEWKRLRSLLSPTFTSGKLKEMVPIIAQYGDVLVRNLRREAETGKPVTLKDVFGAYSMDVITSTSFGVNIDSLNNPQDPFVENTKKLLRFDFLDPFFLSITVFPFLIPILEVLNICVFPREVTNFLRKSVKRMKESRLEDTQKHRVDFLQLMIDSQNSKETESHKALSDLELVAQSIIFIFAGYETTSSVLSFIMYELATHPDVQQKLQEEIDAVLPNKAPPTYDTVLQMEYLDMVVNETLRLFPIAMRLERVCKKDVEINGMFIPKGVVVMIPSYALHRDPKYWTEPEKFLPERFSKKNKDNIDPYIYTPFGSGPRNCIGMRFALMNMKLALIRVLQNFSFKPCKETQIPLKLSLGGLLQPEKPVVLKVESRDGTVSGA
# Sequence of Cytochrome P450 2D6 (Homo sapiens) (P10635 whole entry, looked up): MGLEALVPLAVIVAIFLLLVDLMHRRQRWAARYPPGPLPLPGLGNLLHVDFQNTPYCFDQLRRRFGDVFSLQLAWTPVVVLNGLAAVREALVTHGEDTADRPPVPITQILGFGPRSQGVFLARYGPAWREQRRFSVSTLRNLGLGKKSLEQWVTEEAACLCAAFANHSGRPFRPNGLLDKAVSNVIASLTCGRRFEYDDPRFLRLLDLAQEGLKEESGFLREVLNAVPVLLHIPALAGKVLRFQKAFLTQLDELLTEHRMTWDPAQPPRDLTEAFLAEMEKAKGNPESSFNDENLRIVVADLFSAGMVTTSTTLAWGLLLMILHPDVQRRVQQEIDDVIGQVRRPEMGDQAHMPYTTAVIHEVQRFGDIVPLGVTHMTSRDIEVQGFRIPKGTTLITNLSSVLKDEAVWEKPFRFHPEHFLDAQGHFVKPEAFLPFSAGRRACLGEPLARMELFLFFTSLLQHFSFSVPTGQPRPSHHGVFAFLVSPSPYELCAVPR
# Sequence of Acetylcholinesterase (Homo sapiens) (P22303 whole entry, looked up): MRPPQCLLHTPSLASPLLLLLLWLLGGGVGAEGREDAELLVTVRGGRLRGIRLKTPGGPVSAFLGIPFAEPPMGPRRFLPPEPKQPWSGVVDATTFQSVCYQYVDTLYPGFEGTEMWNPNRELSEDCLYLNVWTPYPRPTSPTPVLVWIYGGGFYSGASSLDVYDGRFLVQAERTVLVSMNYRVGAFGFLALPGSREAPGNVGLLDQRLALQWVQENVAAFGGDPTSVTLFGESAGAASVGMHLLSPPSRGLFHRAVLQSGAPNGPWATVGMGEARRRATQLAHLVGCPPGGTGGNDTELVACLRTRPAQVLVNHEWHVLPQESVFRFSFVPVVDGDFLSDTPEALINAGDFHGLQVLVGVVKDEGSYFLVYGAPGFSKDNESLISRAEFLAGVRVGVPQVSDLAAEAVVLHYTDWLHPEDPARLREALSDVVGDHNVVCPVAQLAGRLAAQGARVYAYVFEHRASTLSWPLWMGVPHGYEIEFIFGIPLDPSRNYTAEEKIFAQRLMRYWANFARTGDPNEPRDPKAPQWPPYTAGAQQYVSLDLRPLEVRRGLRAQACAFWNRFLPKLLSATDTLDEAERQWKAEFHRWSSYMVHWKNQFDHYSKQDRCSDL
# Sequence of Voltage-gated inwardly rectifying potassium channel KCNH2 (Homo sapiens) (Q12809 whole entry, looked up): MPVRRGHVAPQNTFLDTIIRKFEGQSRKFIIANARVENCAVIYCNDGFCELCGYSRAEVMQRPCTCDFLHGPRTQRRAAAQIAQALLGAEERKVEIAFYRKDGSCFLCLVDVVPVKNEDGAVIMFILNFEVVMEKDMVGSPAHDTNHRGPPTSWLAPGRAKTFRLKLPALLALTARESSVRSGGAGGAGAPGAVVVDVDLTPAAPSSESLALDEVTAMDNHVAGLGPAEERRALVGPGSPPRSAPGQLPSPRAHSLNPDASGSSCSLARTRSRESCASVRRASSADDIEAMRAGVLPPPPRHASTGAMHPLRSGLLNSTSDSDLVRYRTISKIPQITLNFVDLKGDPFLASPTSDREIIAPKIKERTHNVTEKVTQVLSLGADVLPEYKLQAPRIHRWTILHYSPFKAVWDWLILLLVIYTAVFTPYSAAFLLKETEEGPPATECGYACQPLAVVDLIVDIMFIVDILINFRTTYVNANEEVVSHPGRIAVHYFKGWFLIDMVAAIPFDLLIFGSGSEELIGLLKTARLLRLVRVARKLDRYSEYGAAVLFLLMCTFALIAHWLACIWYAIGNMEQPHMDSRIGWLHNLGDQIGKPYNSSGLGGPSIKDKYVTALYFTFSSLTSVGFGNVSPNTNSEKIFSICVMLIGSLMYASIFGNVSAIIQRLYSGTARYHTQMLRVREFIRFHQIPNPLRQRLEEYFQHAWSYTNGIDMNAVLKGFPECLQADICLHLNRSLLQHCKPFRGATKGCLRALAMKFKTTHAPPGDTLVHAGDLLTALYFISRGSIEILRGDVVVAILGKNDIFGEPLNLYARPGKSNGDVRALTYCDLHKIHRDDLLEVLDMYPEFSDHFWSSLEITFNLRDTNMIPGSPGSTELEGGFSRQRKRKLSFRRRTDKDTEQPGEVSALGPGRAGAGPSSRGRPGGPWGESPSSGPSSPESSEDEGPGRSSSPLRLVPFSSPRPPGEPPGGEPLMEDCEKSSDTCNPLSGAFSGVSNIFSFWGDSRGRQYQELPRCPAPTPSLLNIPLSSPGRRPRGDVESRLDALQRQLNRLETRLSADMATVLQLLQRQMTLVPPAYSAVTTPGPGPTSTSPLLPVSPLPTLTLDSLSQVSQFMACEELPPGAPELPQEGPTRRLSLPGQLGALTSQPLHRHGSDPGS
# Sequence of Cytochrome P450 2C19 (Homo sapiens) (P33261 whole entry, looked up): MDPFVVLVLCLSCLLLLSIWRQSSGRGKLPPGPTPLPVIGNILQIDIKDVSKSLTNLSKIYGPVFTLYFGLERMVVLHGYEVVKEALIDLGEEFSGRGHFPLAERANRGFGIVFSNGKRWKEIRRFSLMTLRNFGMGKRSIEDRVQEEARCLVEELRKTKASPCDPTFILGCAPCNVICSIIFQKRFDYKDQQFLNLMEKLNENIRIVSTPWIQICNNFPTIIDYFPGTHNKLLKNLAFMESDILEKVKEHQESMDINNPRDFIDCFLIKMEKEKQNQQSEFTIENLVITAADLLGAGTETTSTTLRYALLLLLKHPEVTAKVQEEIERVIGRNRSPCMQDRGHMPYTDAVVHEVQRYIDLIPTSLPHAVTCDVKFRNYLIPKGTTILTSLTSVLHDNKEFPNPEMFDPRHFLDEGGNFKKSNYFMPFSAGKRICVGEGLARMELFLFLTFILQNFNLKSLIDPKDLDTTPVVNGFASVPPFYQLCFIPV
# Sequence of Cytochrome P450 2C9 (Homo sapiens) (P11712 whole entry, looked up): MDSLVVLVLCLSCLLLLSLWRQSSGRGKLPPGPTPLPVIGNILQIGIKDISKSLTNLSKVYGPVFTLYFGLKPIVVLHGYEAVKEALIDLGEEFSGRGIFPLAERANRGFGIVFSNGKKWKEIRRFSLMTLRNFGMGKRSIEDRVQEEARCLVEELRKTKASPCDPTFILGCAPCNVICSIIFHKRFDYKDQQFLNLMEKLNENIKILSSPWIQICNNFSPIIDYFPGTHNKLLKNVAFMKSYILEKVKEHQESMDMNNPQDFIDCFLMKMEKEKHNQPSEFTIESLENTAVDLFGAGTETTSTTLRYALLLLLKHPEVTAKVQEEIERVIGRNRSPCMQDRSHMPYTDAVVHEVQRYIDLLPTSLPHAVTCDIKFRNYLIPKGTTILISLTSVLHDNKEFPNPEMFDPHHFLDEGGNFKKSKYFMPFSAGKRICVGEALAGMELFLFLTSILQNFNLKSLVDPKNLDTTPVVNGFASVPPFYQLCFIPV
# Sequence of Nuclear receptor subfamily 1 group I member 2 (Homo sapiens) (O75469 whole entry, looked up): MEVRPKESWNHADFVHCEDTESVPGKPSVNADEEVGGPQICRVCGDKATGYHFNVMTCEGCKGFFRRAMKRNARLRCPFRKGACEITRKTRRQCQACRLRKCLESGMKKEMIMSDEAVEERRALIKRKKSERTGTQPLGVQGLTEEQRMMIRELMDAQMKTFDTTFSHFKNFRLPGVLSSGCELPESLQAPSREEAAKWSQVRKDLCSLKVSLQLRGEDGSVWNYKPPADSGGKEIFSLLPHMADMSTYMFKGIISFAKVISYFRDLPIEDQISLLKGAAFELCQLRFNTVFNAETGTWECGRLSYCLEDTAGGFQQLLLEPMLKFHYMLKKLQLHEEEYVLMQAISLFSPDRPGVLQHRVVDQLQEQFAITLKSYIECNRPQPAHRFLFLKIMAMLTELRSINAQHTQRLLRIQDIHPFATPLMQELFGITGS
SMILES,Potency [1],Potency [2],Potency [3],Potency [4],Potency [5],Potency [6],Potency [7],Potency [8],Potency [9],Potency [10],Potency [11],Potency [12],Potency [13],Potency [14],Potency [15],Potency [16],Potency [17],Potency [18],Potency [19]
O=C(N[C@@H]1N=C(c2ccccc2F)c2cccc3c2N(CC3)C1=O)c1cc2ccccc2[nH]1,inactive,inactive,inactive,inactive,inactive,inactive,inactive,4.9 µM (active),inactive,12 µM (active),inactive,,,,,,,,
CN(C)CCc1c[nH]c2ccccc12,,inactive,inactive,inactive,inactive,inactive,39.6 µM (active),inactive,inactive,inactive,inactive,inactive,inactive,inactive,inactive,inactive,,,
S=C=Nc1ccccc1,inactive,,inactive,inactive,inactive,inactive,,65.3 µM (active),32.7 µM (active),inactive,32.7 µM (active),inactive,63.1 µM (active),,,36.7 µM (active),,,
C[C@]12CC[C@H]3[C@@H](CCC4=CC(=O)CC[C@@H]43)[C@@H]1CC[C@@H]2OC(=O)CCc1ccco1,inactive,,,inactive,inactive,inactive,,17.4 µM (active),inactive,10.7 µM (active),,inactive,,inactive,inactive,inactive,,,
CCOC(=O)CCN(SN(C)C(=O)Oc1cccc2c1OC(C)(C)C2)C(C)C,inactive,,inactive,inactive,0.252 µM (active),0.796 µM (active),,12.6 µM (active),22.4 µM (active),,10 µM (active),inactive,,0.1 µM (active),,17.8 µM (active),,,
[Cl-].[Cl-].[Sn+2],inactive,,inactive,inactive,,,,,,inactive,,inactive,,,,,,,
c1ccc2c(c1)cc1ccc3cccc4ccc2c1c34,inactive,,inactive,,inactive,inactive,inactive,,,inactive,inactive,6.99 µM (active),5.55 µM (active),inactive,inactive,inactive,,,
CCNS(=O)(=O)C(F)(F)C(F)(F)C(F)(F)C(F)(F)C(F)(F)C(F)(F)C(F)(F)C(F)(F)F,inactive,,inactive,inactive,inactive,inactive,,1.52 µM (active),inactive,inactive,inactive,inactive,,inactive,inactive,,,,
CC[C@]1(O)CC[C@H]2[C@@H]3CCC4=CCCC[C@@H]4[C@H]3CC[C@@]21C,inactive,,inactive,inactive,inactive,inactive,inactive,,,inactive,,,23.7 µM (active),,,12.3 µM (active),14.1 µM (active),inactive,8.91 µM (active)

# — PubChem BioAssay (Tox21)
